# Assay outcomes as filed in PubChem.
# HT1080NT lethal = qHTS for induction of synthetic lethality in tumor cells producing 2HG: qHTS for the HT-1080-NT fibrosarcoma cell line | HT-1080-NT fibrosarcoma viability, CellTiter-Glo ATP luminescence, 48 h | Potency, µM (highest dose often 46.1 µM), inactives show at the highest dose activity, negative = less viability, usual class: cytotoxic | 360,000 tested, 1.6% active;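 note: NT is the 2HG producing partner of a matched IDH1 knockdown line; potency is the fitted concentration of half-maximal effect; 0% = DMSO-treated cells and -100% = media-only wells without cells; nearly all actives have a fitted effect of over 55% in size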
#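 Fibrosarcoma NT cells, 750 per well in 5% FBS RPMI, were exposed to compound for 48 hours. Viability: CellTiter-Glo luminescence.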
# IL-1B inflam inh = qHTS for Inhibitors of Inflammasome Signaling: IL-1-beta AlphaLISA Primary Screen | THP-1 LPS/ATP IL-1B secretion, AlphaLISA, 16 h; hits give low values | activity change, % at 57.5 µM | 360,000 tested, 4.7% active | AID 743279, 2014; in the data active = activity change below about -50%; inconclusive = mostly about -30% to -49%
#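 Secreted IL-1B measured by AlphaLISA bead assay after 16 h compound exposure of THP-1 cells; compounds (final up to 57.5 uM) added 1 h before LPS (250 ng/mL) and ATP (1.25 mM) stimulation; lower signal means less secretion.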
# DT40 TDP1 CPT = qHTS for Inhibitors of human tyrosyl-DNA phosphodiesterase 1 (TDP1): qHTS in cells in presence of CPT; chicken DT40 Tdp1-/-;hTDP1 cells + 20 nM CPT, ATP luminescence, 48 h; Potency, µM (highest dose often 46.2 µM), without a hit: at the top dose activity change, negative = growth inhibition, usual class: inhibitors; 420,000 tested, 12% active; AID 686979, 2013; note: potency is the fitted concentration of half-maximal effect; nearly all actives have a fitted effect of over 55% in size
#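 Chicken DT40 Tdp1-/- cells stably complemented with human TDP1 were seeded at 400 cells/well in medium containing 20 nM camptothecin, exposed to pin-transferred compounds, and grown at 37 °C for at least 48 hr. Viability was read as ATP luminescence.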
# HT1080 IDH1KD tx = qHTS for induction of synthetic lethality in tumor cells producing 2HG: qHTS for the HT-1080-IDH1KD cell line. 360,000 tested, 2% active. HT-1080 IDH1 knockdown viability, ATP luminescence, 48 h. Potency, µM (series often up to 46.1 µM), for the others: at the top dose activity, negative = toxicity, usual class: cytotoxic;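 note: potency is the fitted concentration of half-maximal effect; 0% = DMSO wells and -100% = cell-free medium wells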
#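 HT-1080-IDH1KD cells (IDH1 knocked down), 750/well in RPMI with 5% FBS, treated with compound 48 h at 37 degrees C. Viability by CellTiter-Glo luminescence, normalised to DMSO and no-cell wells; concentration-response curves classed.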
# DT40 TDP1 no CPT = qHTS for Inhibitors of human tyrosyl-DNA phosphodiesterase 1 (TDP1): qHTS in cells in absence of CPT; DT40 Tdp1-/- hTDP1 cells, no CPT, ATP luminescence, 48 h; Potency, µM (titrated, usually from 46.2 µM), for inactives: top-dose activity change, negative = growth inhibition, hits mostly inhibitors; 420,000 tested, 15% active; AID 686978, 2013; note: potency is the fitted concentration of half-maximal effect; nearly all actives have a fitted effect of over 55% in size
#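 Luminescent ATP content (CellTiter-Glo) served as the growth readout. Knockout chicken DT40 cells expressing human TDP1 were exposed to compounds without camptothecin for a minimum 48 hr at 37 °C.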
# ELG1 repair inh = qHTS screen for small molecules that inhibit ELG1-dependent DNA repair in human embryonic kidney (HEK293T) cells expressing luciferase-tagged ELG1 | HEK293T ELG1-luciferase reporter, luminescence, 16 h; DNA damage induced by 5-fluorouridine | Potency, µM (series often up to 46.1 µM), for the others: at the highest dose activity change, negative = inhibition, most hits filed as inhibitors | 330,000 tested, 2.3% active | AID 504467, 2011; note: potency is the fitted concentration of half-maximal effect; nearly all actives have a fitted effect of over 55% in size
#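 Reporter activity after DNA damage by 5-fluorouridine is monitored. Compound-treated cells incubate 16 hr at 37 °C, then ONE-Glo is added for 30 min before luminescence reading.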
# The depositor's hits bear a star; ? = inconclusive; nt = no result shown; ! = not confirmed by another sample; [ ] = another dose, or the depositor's remark. Compounds with a hit are over-represented: about 19% of the library has one in this group of screens. Unless noted, calls come from the whole dose curve; as a rule, active = well fitted curve in the direction sought with a large enough effect; inconclusive = small, poorly fitted or top-dose-only effect, or another doubt; inactive = no such curve, though single readings can be large; an effect the other way counts as inactive or inconclusive. Unless noted, % is set by controls: 0 for no effect and ±100 for the full control effect.
SMILES,HT1080NT lethal,IL-1B inflam inh,DT40 TDP1 CPT,HT1080 IDH1KD tx,DT40 TDP1 no CPT,ELG1 repair inh
O=C(N/N=C/c1ccccn1)c1ccc(Br)cc1,-21%,-105*,21µM*,?,15µM*,?
COc1cccc(/C=N/NC(=O)NC2CCCCC2)c1O,-1%,?,1%,-2%,-20%,?
CN(C)c1ccc(NC(=S)NC23CC4CC(CC(C4)C2)C3)cc1,3%,21,29µM*,0%,?,?
CS(=O)(=O)n1nc(OC(=O)c2cccc3ccccc23)cc1N,?,-57*,-28%,?,-17%,14%
Cn1cc(S(=O)(=O)N2CCCC2)cc1C(=O)NCc1ccccc1Cl,-20%,0,16µM*,2%,-16%,-3%
COc1cccc(/C=C2\NC(=O)NC2=O)c1O,10%,-50*,-8%,7%,16%,?
COc1ccc(CCNS(=O)(=O)c2cnc(Cl)c(Br)c2)cc1OC,30%,0,-12%,-4%,-11%,6%
CN(C)CCNC(=O)C(c1ccccc1)c1ccccc1,8%,-15,-5%,0%,-23%,2%
COc1ccccc1NC(=O)c1cc2ccccc2o/c1=N\O,-1%,-18,21µM*,0%,21µM*,?
CC(C)(C)[C@@H]1COC(=O)[C@H](Cc2ccc(F)cc2)C/C=C\C[C@H](CC(=O)N(CCO)Cc2ccccc2)C(=O)N1,-14%,-16,13µM*,-8%,21µM*,21µM*
Cc1nnc(SCC2=C(C(=O)O)N3C(=O)C(NC(=O)Cn4cnnn4)[C@@H]3SC2)s1 (stereo partly specified),nt,nt,8%,nt,1%,nt
CSc1ccc(S(=O)(=O)N2CCC(C(=O)NC3CC3)CC2)cc1,-1%,9,-21%,-13%,-19%,13%
Cc1cc2ccccn2c1C(=O)c1cccc([N+](=O)[O-])c1,-16%,0,?,?,?,-15%
Cc1ccc2nc(Cl)c3nnnn3c2c1,0%,-94*,1.8µM*,13µM*,2.6µM*,?
OC[C@@H]1CN(Cc2ccc(Cl)cc2)C[C@H](n2cnc3c(NCc4ccc(F)cc4)ncnc32)O1,?,-5,18µM*,?,18µM*,nt
C#CCOCCOCCOCCNc1nc(N2CCN(C(=O)[C@H](C)n3cc(CCC(=O)O)nn3)CC2)nc(N2CCN(C(=O)[C@H](CCCCN)n3cc(CCCC)nn3)CC2)n1,10%,24,-17%,9%,5%,nt
O=[N+]([O-])c1ccc(C=Nc2ccccc2)cc1,-21%,-21,?,3%,?,nt
O=C(NCc1ccc(F)cc1)c1cc(C2CCCCN2C(=O)c2ccc3c(c2)CCO3)on1 (stereo unspecified),2%,-9,18µM*,-14%,18µM*,nt
CCCCCCCCCCn1ccc(=N)cc1,?,-95*,0.0058µM*,10µM*,0.018µM*,?
Cc1ccc(-c2nc3cc(Br)cnc3nc2-c2ccc(C)cc2)cc1,13%,109,15µM*,-5%,?,-15%
Cc1cccc(N2CCN(C(=O)Cc3c(C(=O)O)c(C)cn3C)CC2)c1C,nt,nt,5%,nt,-25%,nt
O=C(c1ccccc1)N1CCN(Cc2cccc(Oc3ccccc3)c2)CC1,-4%,-15,?,-1%,?,-22%
COC(=O)[C@@]12CCCN1[C@H](c1ccc(-c3ccccc3)cc1)[C@@H]1C(=O)N(C)C(=O)[C@@H]12,0%,29,23µM*,-1%,18µM*,-1%
O=C(CSc1nnc2[nH]c(=O)cc(-c3ccccc3)n12)Nc1ccc(OC(F)(F)F)cc1,nt,nt,-4%,nt,5%,nt
C=C1CCN(C(C(=O)OC)C(C)C)S(=O)(=O)c2ccccc21 (stereo unspecified),-4%,37,?,3%,?,13%
SMILES,HT1080NT lethal,IL-1B inflam inh,DT40 TDP1 CPT,HT1080 IDH1KD tx,DT40 TDP1 no CPT,ELG1 repair inh
COc1ccc(CNC(=O)COC(=O)c2n[nH]c3ccccc23)cc1OC,-6%,6,?,-12%,?,16µM*
CCC(=O)Nc1cccc(NC(=S)NC(=O)c2ccc(Cl)cc2Cl)c1,-17%,-22,?,-11%,?,?
OCC1(Cc2cccc(C(F)(F)F)c2)CCN(Cc2cc3ccccc3o2)CC1,21µM*,-136*,?,18µM*,16µM*,-17%
O=C(C1CC(=O)N(c2ccc(Cl)cc2)C1)N1CCN(Cc2ccc3c(c2)OCO3)CC1 (stereo unspecified),-19%,2,?,-20%,?,-17%
CCOC(=O)CC1c2nc3ccccc3cc2CN1C(=O)OCC (stereo unspecified),5%,41,?,9%,?,nt
CC1=C(C(N)=O)C(c2ccc(C)cc2)n2nc(SCc3ccccc3F)nc2N1 (stereo unspecified),nt,nt,-20%,nt,-14%,nt
CC1CCCN(c2nc3c(c(=O)[nH]c(=O)n3C)n2Cc2ccccc2Cl)C1 (stereo unspecified),-13%,7,15µM*,0%,?,-16%
CCN(CC)CCc1nc(-c2ccccc2)no1,-20%,-14,6.5µM*!,3%,4.1µM*!,23%
CCc1nnc(NC(=O)CN2CCCC(C)C2)s1 (stereo unspecified),5%,13,-2%,8%,0%,-6%
O=C(NCC1(N2CCOCC2)CCCCC1)c1cnn(-c2nccc(-c3cccs3)n2)c1C1CC1,nt,nt,?,nt,21µM*,nt
Cc1ccc(NC(=O)c2nc(S(C)(=O)=O)ncc2N(Cc2ccco2)Cc2cccs2)c(C)c1,nt,nt,?,nt,21µM*,nt
C=C(C)C1Cc2c(C)nn(-c3cccc4ccccc34)c2C1 (stereo unspecified),?,32,21µM*,?,?,-22%
O=c1ccn(-c2ccccc2)[nH]1,22%,0,14%,13%,-11%,?
CCCOc1ccc(F)cc1-c1cc(C(=O)Nc2ccc(OC)cc2C)[nH]n1,6%,-26,?,-11%,?,nt
Cc1ccc2nc(-c3ccco3)c(Nc3ccc4c(c3)OCCO4)n2c1,nt,nt,16µM*,nt,?,nt
COc1ccc(CN2CCC3(CCC(CNC(=O)C4CCCO4)O3)CC2)c(C)c1C (stereo unspecified),nt,nt,?,nt,-10%,nt
COc1ccc(NC(=O)Nc2cccc3c2O[C@H](CN(C)S(=O)(=O)c2ccc(F)cc2)[C@@H](C)CN([C@H](C)CO)C3=O)cc1,0%,-20,-27%,-9%,-11%,-7%
COc1ccc(NC(=O)Cc2csc(COc3cccc(C)c3)n2)cc1OC,nt,nt,18µM*,nt,26µM*,nt
CCOc1ccc(C(=O)Nc2sc3c(c2C(=O)OC)CC(C)(C)NC3(C)C)cc1,-15%,-16,?,-16%,16µM*,-2%
N#Cc1c(-c2cccs2)nc(SCC(=O)c2cccs2)[nH]c1=O,-4%,-11,9%,1%,-11%,-2%
